Screens (PubChem)
This is a sample that favours compounds with a hit; in the whole collection about 13% have one here.
Shiga toxin inh: inhibitors of Shiga toxin in Vero cells. Vero cells, Shiga toxin protein synthesis inhibition reporter. inhibition, % at 38.7 µM. actives 9.2% (n = 290,000). AID 2315; in the data active = inhibition mostly above about 28%, no sharp cut-off; inactive = mostly below about 43%
Cycloheximide cs: affects cycloheximide protein synthesis inhibition readout, counter-screen; actives 12% (n = 300,000); max response, %; cell reporter, cycloheximide protein synthesis inhibition counterscreen; AID 2314; in the data active = max response mostly above about 13%, no sharp cut-off; inactive = mostly below about 14%; note: read at 38.3 µM for the half of the compounds with a filed dose
FMDV inh: foot and mouth disease virus antiviral activity; FMDV antiviral cell-based qHTS; Potency, µM (series often up to 57.9 µM), usual class: inhibitors; actives 1.2% (n = 410,000); AID 1159524; calls by dose curve; tested in HEK293T cells; note: read-out not given here; nearly all actives have a fitted effect of over 45% in size
LASV entry inh: blocks Lassa virus binding to or entry into cells; Lassa virus pseudotype entry inhibition, cell reporter; Potency, µM (highest dose often 37.9 µM), hits mostly inhibitors; actives 1.2% (n = 300,000); calls by dose curve; tested in HEK293 cells; note: nearly all actives have a fitted effect of over 50% in size
Marburg entry inh: inhibitors of Marburg virus binding or cell entry; Marburg virus pseudotyped entry inhibition, cell reporter; Potency, µM (titrated, usually from 37.8 µM), hits mostly inhibitors; actives 1.8% (n = 300,000); calls by dose curve; tested in HEK293 cells
HCV inh: inhibitors of hepatitis C virus infection; actives 3.4% (n = 340,000); Huh7.5.1 HCVcc-Cre infection, luciferase reporter, 44 h; Potency, µM (titrated, usually from 41.8 µM), most hits filed as inhibitors; AID 651820; active = well fitted inhibition curve with a large enough effect; inconclusive = small, poorly fitted or top-dose-only effect, or another doubt; inactive = no such curve, though single readings can be large or run the other way
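1,000 cells/well; 4 h culture; + compound; + HCVcc-Cre (~0.5 moi); 44 h; luciferase substrate, RT 15 min; read 15 sec.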
Large screens that a line does not name were inactive.

O=C1CSC(=S)N1N=Cc1ccc(Cl)cc1Cl	none (no result: Shiga toxin inh, Cycloheximide cs)
C=CCn1c(SCC(N)=O)nc2sc3c(c2c1=O)CCC3	none
CCNC(=O)c1ccccc1NC(=O)c1cccc(S(=O)(=O)N2CCC(C)CC2)c1	FMDV inh inconclusive, Marburg entry inh inconclusive, HCV inh 10µM
C/C=C/C(=O)OCC(=O)Nc1ccc(SC(F)F)cc1	Cycloheximide cs 26
Cc1c(C(=O)C(=O)NCCc2ccc(S(N)(=O)=O)cc2)c2ccccc2n1C	none
CCOC(=O)c1c(S(=O)(=O)N2CCCC(C(=O)Nc3cc(C)ccc3OC)C2)c(C)n(C)c1C (stereo unspecified)	FMDV inh inconclusive (no result: Shiga toxin inh, Cycloheximide cs, Marburg entry inh, HCV inh)
COCC(=O)Nc1ccccc1C(=O)Nc1ccc(OC)cc1	Shiga toxin inh 51, Cycloheximide cs 22
C[CH2][Hg][S]c1ccccc1C(=O)O	FMDV inh 28µM (no result: Shiga toxin inh, Cycloheximide cs, LASV entry inh, Marburg entry inh)
N#Cc1c(N)nc2c(c1N)CC(CO)O2 (stereo unspecified)	none
Cc1ccc(C(=O)Nc2cccc(C(=O)O)c2)cc1	Shiga toxin inh 71, Cycloheximide cs 42, FMDV inh 2µM, LASV entry inh 5.8µM, Marburg entry inh inconclusive
COc1cccc(CNC(=O)C2CCN(S(=O)(=O)N3CCCC3)CC2)c1	HCV inh inconclusive (no result: FMDV inh)
O=C(Nc1nc2n(n1)C(c1ccc(F)cc1)C=C(c1ccc(Cl)cc1)N2)c1ccc([N+](=O)[O-])cc1 (stereo unspecified)	LASV entry inh inconclusive, Marburg entry inh 2.8µM (no result: Shiga toxin inh, Cycloheximide cs, HCV inh)
COc1cc(C2CC(c3cccnc3)=NN2c2ccc(F)cc2)cc(OC)c1OC (stereo unspecified)	none (no result: LASV entry inh, Marburg entry inh)
CCCC12CN3CC(C)(CN(C1)C3c1ccco1)C2=O (stereo unspecified)	none (no result: LASV entry inh)
Cc1ccc(NC(=O)NCCCc2ccccc2)cc1	Shiga toxin inh 83.1, Cycloheximide cs 35.3
COc1ccc(CCNC(=O)c2cc(=O)c3cc(C)ccc3o2)cc1OC	FMDV inh inconclusive, HCV inh 22.4µM (no result: LASV entry inh, Marburg entry inh)
N=c1sccn1CC(=O)NCCc1ccc(Cl)cc1Cl	none
CCOc1ccc(NC(=O)CN2CCCC2c2cccs2)cc1S(=O)(=O)N1CCCC1 (stereo unspecified)	HCV inh 11.2µM (no result: Shiga toxin inh, Cycloheximide cs, LASV entry inh, Marburg entry inh)
Cc1ccc(CCC(=O)Nc2ccc(Cl)cc2)o1	Cycloheximide cs 18 (no result: Shiga toxin inh)
O=C(Cn1nnc2ccccc21)c1ccc(Br)cc1	Shiga toxin inh 48, Cycloheximide cs 35, Marburg entry inh inconclusive
O=C(COc1ccc(Cl)cc1Cl)NCc1ccco1	Shiga toxin inh 125.5, Cycloheximide cs 28.7, LASV entry inh inconclusive
O=C(c1ccoc1)N1CCC2(CC1)Oc1ccc(F)cc1C(=O)C21CC(c2ccc(Cl)cc2)=NO1 (stereo unspecified)	HCV inh inconclusive (no result: LASV entry inh, Marburg entry inh)
CCOC(=O)c1cccc(NC(=O)c2cncc(Br)c2)c1	Shiga toxin inh 46, Cycloheximide cs 41
COc1ccc(NS(=O)(=O)c2ccc3c(c2)N(C(C)=O)CC(C)S3)c(OC)c1 (stereo unspecified)	HCV inh 11µM (no result: LASV entry inh, Marburg entry inh)
COC(=O)CN(c1ccc(C)cc1)S(=O)(=O)c1ccc(F)cc1	none
Cc1ccc(-c2cc(C(=O)N/N=C/c3c[nH]c4ccccc34)[nH]n2)cc1	Shiga toxin inh 51, Cycloheximide cs 47, LASV entry inh inconclusive, Marburg entry inh inconclusive, HCV inh inconclusive
COc1cc(/C=C2\C(=O)N(CCC#N)N=C2C)c(Br)cc1OC(C)C	none
CCOC(=O)c1c(C)[nH]c(C(=O)CSc2ccc(Cl)cc2)c1C	Shiga toxin inh 89, Cycloheximide cs 22, HCV inh inconclusive
COc1ccc(-c2noc(C3CCCN(S(=O)(=O)c4cccc(Cl)c4C)C3)n2)cc1OC (stereo unspecified)	Marburg entry inh inconclusive, HCV inh inconclusive
Cc1c(C(=O)N2CCOCC2)c(S(=O)(=O)Nc2ccc(OC(F)(F)F)cc2)c(C)n1C	none (no result: LASV entry inh, Marburg entry inh)
COc1ccc2c(c1)Cc1sc(NC(=O)c3ccccc3)nc1-2	Shiga toxin inh 145, Cycloheximide cs 48, HCV inh inconclusive
Cc1ccc2nc(C)/c(=N\O)c(C)nc2c1	Shiga toxin inh 86, Cycloheximide cs 23
COc1ccc(C2C(C(=O)Nc3cc(C)on3)c3ccccc3C(=O)N2C)cc1OC (stereo unspecified)	none
COc1ccc(OCc2nc3ccc(S(=O)(=O)Nc4ccccc4Cl)cc3[nH]2)cc1	none
Cc1ccc2ccc(C(Nc3ccccc3)c3ccc(C(C)C)cc3)c(O)c2n1 (stereo unspecified)	none (no result: Shiga toxin inh, Cycloheximide cs, LASV entry inh, Marburg entry inh, HCV inh)
CCc1ccc(CCC(=O)Nc2ccc(Cl)cc2)o1	Cycloheximide cs 18 (no result: LASV entry inh, Marburg entry inh)
CCN(CC(=O)Nc1ccc(Br)cc1F)CC(=O)NC1CCS(=O)(=O)C1 (stereo unspecified)	none (no result: Shiga toxin inh, Cycloheximide cs)
CN1CCS/C1=C/C=C1/SC(=S)N(Cc2ccccc2)C1=O	Cycloheximide cs 26, Marburg entry inh inconclusive
O=C(c1ccc2c3n(nc2c1)-c1ccc(Cl)cc1CO3)N1CCCCC1	Shiga toxin inh 69.6, Cycloheximide cs 45.6 (no result: LASV entry inh, Marburg entry inh)
O=C(N/N=C/c1ccco1)c1ccc2nc[nH]c2c1	none
COc1ccc(-c2c(-c3ccc(O)cc3O)n[nH]c2C(F)(F)F)cc1	HCV inh inconclusive (no result: LASV entry inh)
Cc1cc(OC(=O)N2CCCCC2)cc(C)c1Cl	none
c1ccc2c3c([nH]c2c1)CCNC3	none
O=C(Nc1cc(C(F)(F)F)ccc1Cl)c1cccnc1	none
CC(C)(C)c1ccc(S(=O)(=O)NCc2ccccn2)cc1	Cycloheximide cs 18
O=[N+]([O-])c1ccc(Sc2ccccc2)nc1	none
CCOC(=O)c1c(C)c(C(=O)Nc2cc(OC)ccc2OC)c(C)n1CC	LASV entry inh inconclusive, HCV inh inconclusive
COc1ccc(CCNC(=O)c2nonc2N)cc1OC	LASV entry inh inconclusive
O=[N+]([O-])c1cc(Br)ccc1C[n+]1ccccc1	Marburg entry inh inconclusive (no result: Shiga toxin inh, Cycloheximide cs)
COc1ccccc1C(=O)C1CCCN(C(=O)c2cn3cc(Cl)ccc3n2)C1 (stereo unspecified)	none
CCSC1(SCC)N=C(N)C2(C#N)C(c3ccccc3)NC3=C(CCC3)C12C#N (stereo unspecified)	none
COC(=O)/C(=C\c1ccc(O)cc1)c1nc2ccccc2[nH]1	Shiga toxin inh 60.3, Cycloheximide cs 35.3 (no result: LASV entry inh, Marburg entry inh)
O=C(NCc1ccccn1)c1[nH]c(C(F)(F)F)nc1-c1ccccc1	none (no result: Shiga toxin inh, Cycloheximide cs, LASV entry inh, Marburg entry inh, HCV inh)
O=C(c1cc2ccccc2oc1=O)N1CCN(c2ncccn2)CC1	Shiga toxin inh 85.7, Cycloheximide cs 33.9, LASV entry inh inconclusive, Marburg entry inh inconclusive
COC(=O)c1c(NC(=O)CN2CCC3(O)CCCCC3C2c2ccc(F)cc2)sc(C)c1C (stereo unspecified)	Marburg entry inh inconclusive, HCV inh inconclusive
CN(C)CCCN(Cc1cc2cc3c(cc2[nH]c1=O)OCO3)C(=S)Nc1cccc(Cl)c1	LASV entry inh inconclusive, Marburg entry inh inconclusive, HCV inh 10µM
CC1CCCCN1C(=O)C1CCN(c2nc(-c3ccccc3)nc3c2CCC3)CC1 (stereo unspecified)	FMDV inh inconclusive, HCV inh 3.98µM (no result: LASV entry inh, Marburg entry inh)
O=C1CCCN1CCCNC(=S)Nc1ccc(Cl)cc1Cl	none
CCS(=O)(=O)c1ccc2oc(=O)c(/C=C(\O)c3ccc(Cl)cc3)nc2c1	none
O=C(Nc1ccc(NC(=O)c2cc3ccccc3o2)cc1)c1ccccc1	none (no result: Shiga toxin inh, Cycloheximide cs, Marburg entry inh, HCV inh)
COc1cccc(/C=C(\CC(=O)O)c2nc3ccccc3s2)c1	none
